A selection: hits, their analogues and other compounds. The true share with any hit is near 11%.
AmpC inh detg: blocks E. coli AmpC beta-lactamase in detergent assay. actives 0.041% (n = 370,000). AmpC hydrolysis of nitrocefin, absorbance 480 nm, 0.01% Triton. P00811. Potency, µM (highest dose often 114 µM), for inactives: at the top dose activity change, negative = inhibition, actives largely listed as inhibitors;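 also: 0% = no-compound wells and -100% = no-enzyme wells; nearly all actives have a fitted effect of over 25% in size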
Target sequence (P00811 whole entry, looked up): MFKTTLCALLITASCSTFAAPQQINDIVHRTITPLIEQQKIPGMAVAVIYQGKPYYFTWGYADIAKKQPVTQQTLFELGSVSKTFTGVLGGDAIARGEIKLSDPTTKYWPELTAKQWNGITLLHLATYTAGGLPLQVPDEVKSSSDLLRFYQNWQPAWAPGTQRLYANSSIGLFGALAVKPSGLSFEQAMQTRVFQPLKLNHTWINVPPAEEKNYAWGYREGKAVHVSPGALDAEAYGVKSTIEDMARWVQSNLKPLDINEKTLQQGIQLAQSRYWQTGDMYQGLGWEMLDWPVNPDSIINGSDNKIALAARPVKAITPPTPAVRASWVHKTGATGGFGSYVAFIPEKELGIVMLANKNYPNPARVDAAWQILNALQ
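20 mM phosphate pH 7.0 + 0.01% (detergent screen) or 0.0001% Triton X-100; 5.3 nM AmpC reagent; cpd preinc 15 min RT; nitrocefin (800 uM stock) to start; A480 q20 s × 4 min; Activity was normalised to no-enzyme and no-compound control wells.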
HCV inhibitor: HCV inhibition; Potency, µM (titrated, usually from 41.8 µM), for inactives: top-dose activity change, negative = inhibition, usual class: inhibitors; actives 3.4% (n = 340,000); Huh7.5.1 HCVcc-Cre infection, luciferase reporter, 44 h; AID 651820
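Compounds are dispensed onto cells plated 4 h earlier at 1,000 per well, with HCVcc-Cre virus (about 0.5 moi) added next. Following 44 h of culture, luminescent signal is measured for 15 sec after 15 min with substrate at room temperature.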
AMA1 RON2 block: AMA1-RON2 (P. falciparum) interaction inhibition; AID 720542; AlphaScreen AMA1-biotinylated RON2 peptide binding; actives 0.2% (n = 360,000); Potency, µM (doses to about 58.2 µM), without a hit: top-dose activity change, negative = inhibition, usual class: inhibitors;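 also: 0% = vehicle wells and -100% = peptide control; nearly all actives have a fitted effect of over 45% in size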
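AMA1 (3D7) with his tag at 25 nM final met compounds first, then biotinylated RON2 peptide at 25 nM; detection used donor plus acceptor beads, 10 µg/mL apiece, read by AlphaScreen after 30 min at room temperature.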
Pf growth 48h: inhibits P. falciparum growth in the first generation, 48 h; Potency, µM (titrated, usually from 28.7 µM), inactives show top-dose activity change, negative = inhibition, actives largely listed as inhibitors; P. falciparum luciferase growth in erythrocytes, 48 h; actives 5.9% (n = 310,000)
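Here the parasites carry a stable luciferase gene and grow inside erythrocytes in Albumax-based RPMI medium with compound for one erythrocytic cycle. Activity is scored as loss of luminescent signal.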
Pf growth 96h: P. falciparum growth inhibition at 96 hours; P. falciparum luciferase reporter growth, 96 h; Potency, µM (doses to about 28.7 µM), for inactives: at the top dose activity change, negative = inhibition, usual class: inhibitors; actives 6.9% (n = 320,000)
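96 h incubation, 37 C, 5% CO2, of luciferase-reporter P. falciparum-infected RBCs (2% hematocrit, 0.05% parasitemia final) with test compounds; endpoint luminescence.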
AmpC no deterg: AmpC beta-lactamase inhibition without detergent; P00811; AmpC nitrocefin hydrolysis, absorbance 480 nm, 0.0001% Triton; Potency, µM (titrated, usually from 57.1 µM), inactives show top-dose activity change, negative = inhibition, most hits filed as inhibitors; actives 0.52% (n = 330,000);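 also: plate controls were no compound for no effect and no enzyme for full effect; nearly all actives have a fitted effect of over 20% in size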
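AmpC (5.3 nM in the dispensed reagent) in 20 mM phosphate pH 7.0 with 0.01% (detergent screen) or 0.0001% Triton X-100 was preincubated with compounds for 15 min at room temperature. Nitrocefin was then added from an 800 uM solution, and hydrolysis was followed at 480 nm.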
* hit, by the source's call; i = inactive; ? = inconclusive; / = no result given; [ ] = dose if it differs, or a comment. Calls follow the shape of the dose curve; as a rule, active = well fitted curve in the direction sought with a large enough effect; inconclusive = small, poorly fitted or top-dose-only effect, or another doubt; inactive = no such curve, though single readings can be large; an effect the other way counts as inactive or inconclusive. Unless noted, % is scaled to controls: 0 for no effect and ±100 for the full control effect; potency is read from the fitted curve at half-maximal effect.

SMILES	AmpC inh detg	HCV inhibitor	AMA1 RON2 block	Pf growth 48h	Pf growth 96h	AmpC no deterg
Clc1ccc(-c2noc(-c3cccnc3N3CCN(c4ccccc4)CC3)n2)cc1	0%	/	/	/	/	/
O=C(NCC(c1ccco1)N1CCCCC1)c1cccs1 (centres undefined)	/	4%	-13%	/	/	-47%
CCCCOc1ccc(C(=O)NCC(=O)NCCOc2ccccc2)cc1	?	-13%	-5%	6%	18%	35µM*
O=C(COc1ccc(F)cc1)Nc1ccc(OCc2cc(=O)n3ccsc3n2)cc1	-3%	/	/	/	/	/
Cc1cc(C)n(-c2nc3ccccc3nc2N2CCN(S(=O)(=O)c3cccc(C#N)c3)CC2)n1	-2%	?	23%	4.1µM*	21%	78%
Cc1c(CCC(=O)NCCCn2ccnc2)c(=O)oc2cc3occ(C(C)(C)C)c3cc12	?	?	-4%	?	?	147%
COc1ccc(CCNC(=O)CSc2nnnn2-c2cccc(C(C)=O)c2)cc1OC	-3%	/	/	/	/	/
Cc1ccc(S(=O)(=O)NC(=O)Nc2ccccc2)cc1	-7%	8%	2%	31%	6.6µM*	1%
CC(C)CC(=O)Nc1nc(-c2ccc(S(=O)(=O)N3CCOCC3)cc2)cs1	-6%	?	-7%	?	?	-38%
Cc1cccc(NC(=O)/C(C#N)=C/c2ccc(C)o2)c1	11%	/	/	/	/	/
CCCCCSc1cc(OC)c(CCN(C)C)cc1OC	8%	?	-28%	?	12µM*	75%
COc1ccc2cc(CCNC(=O)c3cccc([N+](=O)[O-])c3)c(=O)[nH]c2c1	-2%	-23%	-4%	5.2µM*	?	2%
O=C(NCc1ccccc1)c1ccc(CS(=O)(=O)c2ccccc2)o1	-4%	20%	22%	/	10µM*	-15%
COc1cc(OC)c2ccc(=O)oc2c1C(CCN1CCCC1)c1ccc2c(c1)OCO2 (centres undefined)	9%	-8%	-11%	?	?	41%
CC(C)(C)c1cnnn1-c1ccc(NC(=O)c2ccc(Br)o2)cc1	4%	2%	-2%	10µM*	261%	-23%
CC(C)Oc1cccnc1N(C)C1CCN(Cc2ccccc2)CC1	/	-18%	3%	/	/	/
COc1ccc(/C=N/NC(=O)c2ccc3nc[nH]c3c2)c(OC)c1OC	-7%	-3%	21%	-9%	-2%	-28%
CCOC(=O)N1CCN(c2nc(-c3ccccc3)c3ccccc3n2)CC1	-2%	?	10%	10µM*	?	-14%
COc1ccc(/C=C/C(=O)c2c(O)ccc3c(C)cc(=O)oc23)cc1	-12%	?	-10%	10µM*	i	6%
CCc1cccc(NC(=O)Cn2cccc2)c1	-2%	22%	-10%	72%	4.7µM*	-3%
CCCc1cc(=O)oc2cc(C)cc(OC(C)C(=O)NCc3ccccn3)c12 (centres undefined)	-2%	?	14%	2.6µM*	2.3µM*	57%
O=C(CS(=O)CC(=O)N(c1ccccc1)C(C(=O)NC1CCCCC1)c1ccco1)Nc1ccc(F)cc1 (centres undefined)	?	0%	3%[11.6 µM]	?	7.4µM*	-17%
CCOc1ccc(CCNCc2c(C(=O)O)n(Cc3ccc(C)cc3)c3cc(OC)ccc23)cc1	-12%	/	/	/	/	/
O=C(Nc1ccccc1)C1(c2ccccc2)CC1(Cl)Cl (centres undefined)	?	-14%	-2%	3.7µM*	1.7µM*	-37%
CCCc1nn2c(=O)cc(COC(=O)c3cccc(NC(=O)COc4ccccc4C)c3)nc2s1	18%	/	/	/	/	/
SMILES	AmpC inh detg	HCV inhibitor	AMA1 RON2 block	Pf growth 48h	Pf growth 96h	AmpC no deterg
COc1ccccc1NC(=O)CSc1nnc(-c2ccc(NC(C)=O)cc2)n1C	2%	9%	-5%	-10%	?	-5%
COCCCn1c(SCc2ccccc2F)nc2c(sc3ccccc32)c1=O	10%	/	/	/	/	/
COc1cccc2sc(Nc3nc(-c4ccccn4)cs3)nc12	6%	/	/	0.47µM*	?	125%
O=C1NC(=O)N(Cc2ccco2)C(=O)/C1=C/c1cccn1CCOc1ccccc1Cl	-12%	8%	-10%	23%	-29%	13µM*
COCc1cc(C)nc(OCC(=O)N/N=C/c2ccc(-c3cc([N+](=O)[O-])ccc3C)o2)c1C#N	4%	-14%	0%	-5%	14%	-10%
COc1ccc(CNC(=O)c2cnn(-c3ccccc3)c2-n2cccc2)cc1OC	19%	/	/	/	/	/
O=C(NCCc1ccc(Cl)cc1)C1CCN(S(=O)(=O)c2ccc(Br)s2)CC1	-14%	10µM*	3%	?	?	5%
O=C(O)c1cccc(Cn2cc(Cl)cn2)c1	7%	18%	-14%	11%	25%	-9%
Cc1c(Cl)cccc1NC(=S)N1CCCN(Cc2ccccc2F)C1	-7%	1%	42%	?	?	-7%
CCOc1ccc(NC(=NCc2ccc3c(c2)OCO3)SC2CC(=O)N(c3ccc(OCC)cc3)C2=O)cc1 (centres undefined)	1%	?	11%	?	3.7µM*	-23%
CCOc1ccc(CC(=O)Nc2ccc3nc(N4CCCCC4)cc(C)c3c2)cc1OCC	1%	/	/	/	/	/
CCN(Cc1ccccc1)S(=O)(=O)c1cc(C(=O)NCC2CCCCC2)ccc1OC	?	?	11%	?	12µM*	-13%
CC(=O)Nc1ccc(NC(=O)CSc2nc(N)c(NC(=O)c3ccccc3F)c(=O)[nH]2)cc1	-13%	21%	-9%	?	12µM*	-10%
Cc1cc(C)c(NC(=O)Cn2nnc(C(=O)NCc3ccc4c(c3)OCO4)c2N)c(C)c1	-1%	11%	-9%	20%	15µM*	-31%
Nc1cc(-c2ccc(Cl)cc2)nn1S(=O)(=O)c1ccc(Cl)cc1	?	?	-1%	/	3.3µM*	-30%
CCCS(=O)(=O)c1nc(S(=O)(=O)c2ccc(C)cc2)c(NCc2ccco2)s1	-1%	?	-9%[11.6 µM]	12µM*	?	-39%
Oc1ccccc1C=NNC(=S)NC1CC2C=CC1C2 (centres undefined)	/	/	86%	/	/	/
CCCCCn1ccc(=O)c2c(C(F)(F)F)nccc21	-7%	11µM*	2%	-6%	?	-47%
COc1cn(CC(=O)Nc2cc(C)ccc2C)c(CN2CCCCC2)cc1=O	-7%	/	/	/	/	/
CCCCOCC(O)CN1CCN(C(C)=O)CC1 (centres undefined)	-2%	15%	-26%	23%	8.3µM*	-8%

Compound activity: PubChem, National Center for Advancing Translational Sciences (NCATS)
